In PubChem BioAssay (EPA / NIEHS):
Records with an inconclusive call do not appear. Activity calls are given as the source filed them. How the source made its calls: active means hit-call score of the fitted dose curve at least 0.9, where 1 is the maximum; inconclusive means response in the unintended direction; inactive means score below 0.9.

These compounds were tested on organic anion transporter (SLCO1B1), SLCO1B1 (gene 10599) (assay: CLD_SLCO1B1_24hr: CellzDirect (CLD) Gene Expression Assay for organic anion transporter (SLCO1B1) at 24 hours (AID 2283690)).
Description: CLD_24hr is a cell-based, multiplexed-readout assay that uses hepatocyte, a human liver primary cell, with measurements taken at 24 hours after chemical dosing in a 96-well plate.CLD_SLCO1B1_24hr is one of 16 assay component(s) measured or calculated from the CLD_24hr assay. It is designed to make measurements of mRNA induction, a form of inducible reporter, as detected with chemiluminescence signals by Quantitative Nuclease Protection Assay (qNPA) technology.Data from the assay component CLD_SLCO1B1_24hr was analyzed at the endpoint, CLD_SLCO1B1_24hr, in the positive analysis fitting direction relative to DMSO as the negative control and baseline of activity. Using a type of inducible reporter, gain-of-signal activity can be used to understand changes in the reporter gene as they relate to the gene SLCO1B1. Furthermore, this assay endpoint can be referred to as a primary readout. To generalize the intended target to other relatable targets, this assay endpoint is annotated to the transporter intended target family, where subfamily is organic anion transporter.
Human hepatocyte cultures were treated daily for two consecutive days with fresh dosing solutions containing appropriate concentrations of the 320 ToxCast chemicals (chemical identities were blinded to CellzDirect and other ToxCast collaborators), vehicle control (0.2% DMSO), and positive control inducers as summarized in Table 1. Due to the large number of treatment groups and chemicals examined, the ToxCast chemicals were divided into two groups (spanning two independent cultures of hepatocytes from separate donor preparations (Hu778: ToxCast plates 1 and 2; Hu776: ToxCast plates 3 and 4). Each preparation of human hepatocyte cultures was treated with respective vehicle control, medium only control, set of six positive controls/reference chemicals for the five hepatic receptor pathways, and a subset of eight of the ToxCast chemicals (indoxacarb, pyrithiobac-sodium, norflurazon, cyhalofop-butyl, methomyl, thiram, acetochlor, and propiconazole). These replicate data, coupled with internal replicates designed within the blinded ToxCast chemical library, provided additional data to evaluate interindividual differences between hepatocyte preparations and their potential impact on chemical profiles.Cell morphology and integrity were evaluated using phase-contrast microscopy as an indicator of hepatocyte cell health (Tyson & Green, 1987). Cultures for each treatment group (i.e., media, vehicle [0.2% DMSO], positive control inducers [multiple concentrations], and the ToxCast chemicals [multiple concentrations]) were observed and cell morphology was assessed relative to vehicle control cultures at each harvest time point (0, 6, 24, or 48 h). […] Images were evaluated at the conclusion of the study to assess changes in cell integrity and account for the effects of chemical exposure on uncharacteristic changes in concentration-dependent gene expression profiles. The results from these determinations of apparent cytotoxicity were annotated (yes/no) alongside the corresponding qNPA data for reference.At the conclusion of each treatment period, hepatocyte cultures (96-well) were washed with 1 volume of HBSS, lysed by addition of 25 ul ArrayPlate lysis buffer (HTG, Tucson, AZ), and 70 ul/well of Denaturation Oil, denatured by incubation at 95C for 10 min, and frozen at approximately -70C until analysis by nuclease protection assay (qNPA) (Roberts et al., 2007). For qNPA analysis, cell lysates were thawed at 50C for approximately 30 min, qNPA probes were added, and samples were incubated at 95C for 10 min to begin the detection process by denaturing the target RNA, dissociating the duplexes and secondary structure hybridization. At the conclusion of the hybridization period, S1 nuclease reagent was added to each sample to digest all nonprotected nucleotides at 50C for 60-90 min. […]
In the case of `CCS(=O)(=O)c1cccnc1S(=O)(=O)NC(=O)Nc1nc(OC)cc(OC)n1`, the outcome is reported as “inactive”. For `N#CN`, the outcome was “inactive”. `[2H]C1([2H])[n+]2ccccc2-c2cccc[n+]2C1([2H])[2H]` was tested, and the outcome was “inactive”. `Oc1ccc(Cl)cc1Cc1ccccc1` was tested, and the outcome was “inactive”. In the case of `COC(=O)c1ccccc1S(=O)(=O)NC(=O)N(C)c1nc(C)nc(OC)n1`, the outcome is reported as “inactive”. With `O=C(Nc1ccccc1)Nc1cnns1` the outcome was “inactive”. `CC[C@H](C)[C@H]1O[C@]2(C=C[C@@H]1C)C[C@@H]1C[C@@H](C/C=C(\C)[C@@H](O[C@H]3C[C@H](OC)[C@@H](O[C@H]4C[C@H](OC)[C@@H](O)[C@H](C)O4)[C@H](C)O3)[C@@H](C)/C=C/C=C3\CO[C@@H]4[C@H](O)C(C)=C[C@@H](C(=O)O1)[C@]34O)O2` (tested in a mixture with another compound) was tested, and the outcome was “inactive”. `OCCOc1ccccc1` was tested, and the outcome was “inactive”. In the case of `Cc1cc(C)nc(NC(=O)NS(=O)(=O)c2ccccc2C(=O)OC2COC2)n1`, the outcome is reported as “inactive”. In the case of `CCN(CC)C(=O)SCc1ccc(Cl)cc1`, the outcome is reported as “inactive”. With `CCOCN(C(=O)CCl)c1c(C)cccc1CC` the outcome was “inactive”. With `COP(=O)(OC)OC=C(Cl)Cl` the outcome was “inactive”. For `CC1(c2ccc(Oc3ccccc3)cc2)OC(=O)N(Nc2ccccc2)C1=O` (configuration not stated), the outcome was “inactive”. `Oc1cc(Cl)ccc1Oc1ccc(Cl)cc1Cl` was tested, and the outcome was “inactive”. For `COc1cc(OC)nc(NC(=O)NS(=O)(=O)c2cc(NC=O)ccc2C(=O)N(C)C)n1`, the outcome was “inactive”. For `CC(C)OC(=O)Nc1cccc(Cl)c1`, the outcome was “inactive”. With `COC(=O)c1ccccc1S(=O)(=O)NC(=O)Nc1nc(C)nc(OC)n1` the outcome was “inactive”. In the case of `CCc1ccc(C(=O)NN(C(=O)c2cc(C)cc(C)c2)C(C)(C)C)cc1`, the outcome is reported as “inactive”. In the case of `CN1CSC(=S)N(C)C1`, the outcome is reported as “inactive”. In the case of `O=C1c2ccccc2C(=O)N1SC(Cl)(Cl)Cl`, the outcome is reported as “inactive”. `COP(=S)(OC)Oc1ccc([N+](=O)[O-])cc1` was tested, and the outcome was “inactive”. For `O=C(O)C(F)(F)C(F)(F)C(F)(F)C(F)(F)C(F)(F)C(F)(F)C(F)(F)F`, the outcome was “inactive”.
